Bioassay records deposited in PubChem by several laboratories.
The list is not random: actives were taken first. Their share in the collection is about 2.5%.
F508del corr = correctors of CFTR F508del function in bronchial epithelial cells; activity (quench increase), % at 7.58 µM; 350,000 compounds, 0.36% hits; CFBE cells, YFP halide quenching; stimulated with forskolin plus potentiator P3; % fluorescence drop versus neutral controls;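 active means mean added fluorescence quench of at least 8% versus neutral control, with both replicates also reaching 8%; inconclusive means only one of the mean or replicate conditions met; inactive means mean below 8% and not both replicates reaching 8%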;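 further: cells transiently co-express mutant CFTR-F508del with the halide-sensitive YFP; corrector assay measuring rescue of mutant channel to the surface after 24 h compound exposure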
EWS-Fli inh = inhibitors of EWS/Fli oncoprotein transcriptional activity | A673 NR0B1-luciferase reporter, viability-normalised | inhibition, % at 12.6 µM | 350,000 compounds, 0.67% hits | AID 651661;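 active means mean inhibition of at least 50% after viability correction, with every replicate also passing that limit; inconclusive means mean reaches 50% but only one of two replicates passes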;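 further: firefly luciferase signal divided by Alamar Blue viability fluorescence both relative to DMSO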
PAX8 inh HTS = lowers PAX8-driven luciferase in RMG-I cells; RMG-I TPO-luciferase reporter, SteadyGlo, 24 h; inhibition, % at 12.6 µM; 360,000 compounds, 1.2% hits; AID 652154;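 active means mean replicate inhibition at least 60% with every replicate also reaching 60%; inconclusive means only one of the two criteria is met; inactive means mean below 60% and not all replicates reaching 60%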;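 further: luciferase light reporting Pax8 driven TPO promoter activity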
Env fusion inh = blocks HIV Env-driven cell-cell fusion | inhibition, % at 12.3 µM | HeLa-JRFL Env/CEM21 cell fusion, luciferase | AID 651610 | 360,000 compounds, 1.1% hits;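 active means mean replicate inhibition score of at least 50 and every replicate individually at or above 50; inconclusive means only one of the two criteria met; inactive means mean below 50 and not all replicates reaching 50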
GAA850 FXN act = increases GAA850 frataxin promoter reporter activity. activation, % at 6 µM. AID 540364. HEK293 lucGAA850 FXN promoter luciferase reporter, 24 h; percent of 10 µM SAHA response. 360,000 compounds, 0.56% hits;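 active means activation above the average of all compounds screened plus 3 SD, cutoff fixed separately per campaign, cut at about 7.5% in these data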
Each line names hits and unclear results; the compound was inactive in the other large screens; ! = not active in a repeat.

C/C=C/c1ccc(C2[C@@H]3CN(C(=O)C4CCC4)C[C@H]2N3)cc1 (stereo partly specified)	none (no result: Env fusion inh, GAA850 FXN act)
Cc1ccc2nc(-c3ccc(CN4CCC(n5c(=O)[nH]c6ccccc65)CC4)cc3)c(-c3ccccc3)nc2c1	PAX8 inh HTS 65 (no result: GAA850 FXN act)
CCN1[C@@H]2c3ccc(-c4cccc(OC)c4)c(=O)n3C[C@H]1[C@H](CO)[C@H]2C(=O)OC	none (no result: Env fusion inh, GAA850 FXN act)
COC(=O)C(Cc1ccc(N(CCCl)CCCl)cc1)N=Cc1ccccc1O (stereo unspecified)	EWS-Fli inh 67, PAX8 inh HTS 97
CC(O)C1C=CC=CC(=O)OC2CC3OC4C5OC5(C)CCC4(COC(=O)C4OC4(C)C(O)CO1)C2(C)C31CO1 (stereo unspecified)	PAX8 inh HTS 103
C=C1C(C)C2C(Cc3ccccc3)NC(=O)C23OC(=O)/C=C/C(O)CCCC(C)C/C=C/C3C1O (stereo unspecified)	PAX8 inh HTS 93, Env fusion inh inconclusive
C/C=C/c1ccc(C2[C@H]3CNC[C@@H]2N3CC2CCCCC2)cc1 (stereo partly specified)	EWS-Fli inh 76 (no result: Env fusion inh, GAA850 FXN act)
CCOc1c(Cl)cc(CNCCc2c[nH]c3ccccc23)cc1OC	Env fusion inh 64
CCOC(=O)C1CCCN(c2ccc([N+](=O)[O-])c3nonc23)C1 (stereo unspecified)	F508del corr 14
O=C(Nc1cccc(OC(=O)N2CCCCC2)c1)N1CCCCC1	none (no result: F508del corr, EWS-Fli inh, PAX8 inh HTS, Env fusion inh)
COc1cccc(-c2ccc([C@@H]3[C@H]4CN(C(=O)Cc5ccncc5)CCCCN4[C@H]3CO)cc2)c1	none (no result: EWS-Fli inh, Env fusion inh, GAA850 FXN act)
COC(=O)[C@@H]1[C@@H](CO)[C@@H]2Cn3c(ccc(C4=CCCC4)c3=O)[C@H]1N2S(=O)(=O)c1cn(C)cn1	none (no result: Env fusion inh, GAA850 FXN act)
CC(=O)OC[C@]12CCC(C)=C[C@H]1O[C@@H]1[C@H](O)[C@@H](OC(C)=O)[C@@]2(C)[C@]12CO2	EWS-Fli inh 56 (no result: PAX8 inh HTS, Env fusion inh)
O=C(O)[C@H]1[C@H](CO)[C@H]2Cn3c(ccc(-c4cccc(F)c4)c3=O)[C@@H]1N2CCc1ccccc1	none (no result: Env fusion inh, GAA850 FXN act)
O=c1[nH]c2ccccc2n1C1CCN(Cc2ccc(-c3nc4ccccc4nc3-c3ccccc3)cc2)CC1	none (no result: GAA850 FXN act)
COC(=O)[C@@H]1[C@@H](CO)[C@@H]2Cn3c(ccc(C4=CCCCC4)c3=O)[C@H]1N2Cc1ccccc1OC	none (no result: Env fusion inh, GAA850 FXN act)
CCC1(C)OC(c2ccccc2)=C/C(=C/C=C2C(=O)NC(=O)NC2=O)O1 (stereo unspecified)	F508del corr 15
CCCN1[C@@H]2Cn3c(ccc(-c4cccc(C(=O)N(C)C)c4)c3=O)[C@H]1[C@@H](C(=O)OC)[C@@H]2CO	none (no result: F508del corr, GAA850 FXN act)
COOCC1(C(=O)OC)C[C@H](c2ccc(OC)cc2)N(Cc2ccccc2OC)[C@@H]1c1ccccc1C (stereo partly specified)	Env fusion inh 89 (no result: GAA850 FXN act)
CN(Cc1cccc(-c2cccnc2)c1)C(=O)Oc1ccc([N+](=O)[O-])cc1	Env fusion inh 134 (no result: GAA850 FXN act)
COC(=O)[C@H]1[C@H](CO)[C@H]2Cn3c(ccc(C4=CCCC4)c3=O)[C@@H]1N2CC1CCCCC1	none (no result: PAX8 inh HTS, Env fusion inh, GAA850 FXN act)
CCC(=O)N1[C@@H]2Cn3c(ccc(-c4cccc(F)c4)c3=O)[C@H]1[C@@H](C(=O)OC)[C@@H]2CO	none (no result: Env fusion inh, GAA850 FXN act)
CCOC(=O)[C@@H]1[C@@H]2NC(=S)N[C@@]1(C)Oc1ccccc12	none (no result: PAX8 inh HTS, GAA850 FXN act)
CC[C@H]1CN2CCC1C[C@H]2[C@H](O)c1ccnc2ccc(OC)cc12 (stereo partly specified)	F508del corr 9.8
COC(=O)[C@@H]1[C@@H](CO)[C@@H]2Cn3c(ccc(C4=CCCC4)c3=O)[C@H]1N2Cc1ccccn1	none (no result: F508del corr, PAX8 inh HTS, Env fusion inh, GAA850 FXN act)
CC1=CC2OC3CC4OC(=O)C=CC=CC(C(C)O)OCC(O)C(C)CC(=O)OCC2(CC1O)C4(C)C31CO1 (stereo unspecified)	EWS-Fli inh 51, Env fusion inh 83 (no result: PAX8 inh HTS)
COC1=C(C)C(=O)C2=C(C1=O)C(CO)N1C(C#N)C3CC4C(C1C2N1CCOC41)N3C (stereo unspecified)	PAX8 inh HTS 92, Env fusion inh 67
COC(=O)C12OCC34C(CC5C(C)=C(O)C(=O)CC5(C)C3C(O)C1O)OC(=O)C(OC(=O)/C=C(\C)C(C)C)C24 (stereo unspecified)	PAX8 inh HTS 96, Env fusion inh 84
